# Test results as given in PubChem BioAssay (NCATS).
# Results filed as inconclusive are left out. A call without a number means that no potency is given here. Activity calls are given as the source filed them. Unless noted, calls follow the shape of the dose curve; as a rule, active = well fitted curve in the direction sought with a large enough effect; inconclusive = small, poorly fitted or top-dose-only effect, or another doubt; inactive = no such curve, though single readings can be large; an effect the other way counts as inactive or inconclusive. Starred links: 1 amine or outer side, 2 acyl side, 3 side chain; linkers in the order of their positions; H or OH if unused. Positions of bridges follow the written chain, without caps; N, C: chain ends. Non-standard residues stand in square brackets, D forms with d. Residues, ends and D or L forms follow the SMILES beside them. *: point of attachment. X1 = NC1=N[C@@H](O)C[C@@H]([C@@H](N[*:1])C(=O)[*:2])N1; ΔAla(Z-3-ureido) = NC(=O)N/C=C(\N)C(=O)O; β3hOrn = NCCC[C@H](N)CC(=O)*; Dap = NC[C@H](N)C(=O)O
# How the values were obtained:
# [1] = AP1 Signaling Pathway (AID 357; active = well fitted curve in either direction with a large enough effect, not every such curve was filed as active;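 also: ME-180 reporter cells stimulated with EGF at its EC50 level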)
# Outline: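 Modulation of EGF-driven AP-1 transcription was assessed with a beta-lactamase reporter in ME-180 cells. Compound and EC50 EGF were co-incubated 5 hours at 37 °C before 2.5-hour CCF4 loading at room temperature and dual-emission reading.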
# [2] = NFAT Signaling Pathway (AID 444; active = well fitted curve in either direction with a large enough effect, not every such curve was filed as active;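 also: carbachol stimulus at about its EC50 of 1 µM final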); conditions: Jurkat NFAT-bla M1, carbachol, beta-lactamase ratio, 5 h; at 17.2 µM (top of the series) unless noted
# Outline: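 Jurkat cells carrying an NFAT-driven β-lactamase reporter and co-transfected muscarinic M1 receptor were treated with compound plus carbachol (1 uM final, an EC50 level) for 5 h at 37 °C. CCF4 loading followed for 1 h at RT; 460/530 nm ratio gave %activity.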
# [3] = Stat Signaling Pathway (AID 446; active = well fitted curve in either direction with a large enough effect, not every such curve was filed as active;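 also: ME-180 cervical cancer cells given 40 pM IL-6 alongside compound; SIE-controlled beta-lactamase reporter measured as 460/530 nm FRET emission ratio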)
# Outline: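 Reporter line: ME-180 cervical carcinoma, SIE-beta-lactamase. Treatment: compound with 40 pM IL-6, 5 hrs, 37 C, in low-serum OPTI-MEM with 10 mM HEPES pH 7.3. Detection: 460/530 nm fluorescence.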
# [4] = target: Glucocorticoid receptor (Homo sapiens) (UniProt P04150); assay: GR-EFC Redistribution (AID 451; calls by dose curve; also: potency is read from the fitted curve at half-maximal effect); conditions: CHO-K1 GR-EFC translocation, beta-gal luminescence, 2 h
# Sequence of Glucocorticoid receptor (Homo sapiens) (P04150 whole entry, looked up, the tested form may be a part): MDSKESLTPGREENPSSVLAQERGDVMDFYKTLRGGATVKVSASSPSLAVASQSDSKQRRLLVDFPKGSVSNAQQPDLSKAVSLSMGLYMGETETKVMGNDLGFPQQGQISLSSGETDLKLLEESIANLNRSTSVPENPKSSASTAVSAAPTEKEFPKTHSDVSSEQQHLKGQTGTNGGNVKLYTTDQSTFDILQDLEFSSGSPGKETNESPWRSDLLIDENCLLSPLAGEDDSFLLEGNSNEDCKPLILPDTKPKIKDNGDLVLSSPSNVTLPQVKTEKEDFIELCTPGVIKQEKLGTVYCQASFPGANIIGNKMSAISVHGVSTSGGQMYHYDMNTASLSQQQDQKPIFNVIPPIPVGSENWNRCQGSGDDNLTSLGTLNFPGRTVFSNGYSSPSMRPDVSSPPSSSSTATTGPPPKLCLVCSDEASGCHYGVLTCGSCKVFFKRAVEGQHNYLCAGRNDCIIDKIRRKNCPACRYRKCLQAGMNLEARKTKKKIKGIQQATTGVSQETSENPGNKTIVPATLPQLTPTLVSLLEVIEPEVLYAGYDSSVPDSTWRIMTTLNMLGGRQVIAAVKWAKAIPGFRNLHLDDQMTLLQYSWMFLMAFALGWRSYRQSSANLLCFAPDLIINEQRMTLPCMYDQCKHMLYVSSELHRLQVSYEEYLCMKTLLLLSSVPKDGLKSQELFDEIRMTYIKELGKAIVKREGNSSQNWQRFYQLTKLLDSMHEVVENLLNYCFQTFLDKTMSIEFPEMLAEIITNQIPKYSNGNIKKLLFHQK
# Outline: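 CHO-K1 cells stably expressing nuclear-localized β-gal enzyme acceptor and GR fused C-terminally to the enzyme donor fragment; ligand-driven nuclear translocation restores β-gal by complementation. Compounds titrated up to 46 uM final, 2 h at 37 °C; luminescence read.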
# [5] = target: Mitogen-activated protein kinase 10 (Mus musculus) (UniProt Q61831); assay: JNK3 AlphaScreen Assay (AID 530; active = well fitted curve in either direction with a large enough effect, not every such curve was filed as active;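 also: kinase came from lysate of stimulated human HepG2 cells; signal reports phosphorylation of biotinylated GST-cJun 1-79 at Ser73 with 10 µM ATP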)
# Outline: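 Inhibitors reduce antibody binding to phosphorylated biotin-cJun, lowering AlphaScreen luminescence. Lysates from HepG2 cells pre-activated by IL-1beta plus TNF-alpha supplied JNK3; compounds were titrated.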
# [6] = target: 3',5'-cyclic-AMP phosphodiesterase 4B (Homo sapiens) (UniProt Q07343); assay: qHTS Assay for Inhibitors of PDE-IV (AID 607; active = well fitted activation curve with a large enough effect in the main read-out, with a control signal flat, not every such curve was filed as active)
# Sequence of 3',5'-cyclic-AMP phosphodiesterase 4B (Homo sapiens) (Q07343 whole entry, looked up): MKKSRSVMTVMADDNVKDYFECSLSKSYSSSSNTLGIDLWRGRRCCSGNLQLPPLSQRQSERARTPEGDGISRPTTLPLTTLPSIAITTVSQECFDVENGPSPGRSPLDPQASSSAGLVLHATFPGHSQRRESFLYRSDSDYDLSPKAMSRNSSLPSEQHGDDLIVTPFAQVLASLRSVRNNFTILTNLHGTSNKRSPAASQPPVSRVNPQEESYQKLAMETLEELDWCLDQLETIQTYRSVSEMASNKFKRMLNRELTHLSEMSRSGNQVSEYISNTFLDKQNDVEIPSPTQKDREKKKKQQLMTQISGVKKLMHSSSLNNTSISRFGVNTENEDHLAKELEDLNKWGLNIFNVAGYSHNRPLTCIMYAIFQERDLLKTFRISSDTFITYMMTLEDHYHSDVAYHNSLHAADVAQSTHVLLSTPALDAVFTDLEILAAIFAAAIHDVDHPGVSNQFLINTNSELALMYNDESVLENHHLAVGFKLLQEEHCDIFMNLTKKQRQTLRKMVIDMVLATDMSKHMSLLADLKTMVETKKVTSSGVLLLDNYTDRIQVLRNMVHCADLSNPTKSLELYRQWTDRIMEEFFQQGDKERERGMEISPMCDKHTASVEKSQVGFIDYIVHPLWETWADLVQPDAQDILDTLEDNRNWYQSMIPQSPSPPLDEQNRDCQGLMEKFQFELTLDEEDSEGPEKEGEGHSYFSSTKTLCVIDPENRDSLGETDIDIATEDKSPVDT
# Outline: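 Cell-based read-out of cAMP via a modified cyclic nucleotide-gated channel and membrane potential dye (535/590 nm) in HEK293 cells expressing PDE4 endogenously. Compounds tested up to 22.9 uM final; 100 uM RO 20-1724 reference.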
# [7] = qHTS Assay for Lipid Storage Modulators (AID 1519; calls by dose curve); conditions: Drosophila S3 cells, BODIPY lipid droplet/cell ratio, laser cytometry, cells loaded with oleic acid; for activity change, negative = inhibition: at 25.7 µM (top of the series)
# Outline: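 Cells seeded at 5,000 per well were treated with compounds over a concentration series and loaded with oleic acid (400 uM, as added). Lipid droplet fluorescence (488 nm excitation, 500-530 nm channel) was read by laser-scanning cytometry and normalized to 20 uM Triacsin C.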
# [8] = target: Ubiquitin carboxyl-terminal hydrolase 1 (Homo sapiens) (UniProt O94782); assay: Inhibitors of USP1/UAF1: Pilot qHTS (AID 504865);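 also: rhodamine fluorescence freed from ubiquitin-rhodamine substrate followed over time; top concentration of the series differs between compounds; nearly all actives have a fitted effect of over 35% in size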
# Sequence of Ubiquitin carboxyl-terminal hydrolase 1 (Homo sapiens) (O94782 whole entry, looked up): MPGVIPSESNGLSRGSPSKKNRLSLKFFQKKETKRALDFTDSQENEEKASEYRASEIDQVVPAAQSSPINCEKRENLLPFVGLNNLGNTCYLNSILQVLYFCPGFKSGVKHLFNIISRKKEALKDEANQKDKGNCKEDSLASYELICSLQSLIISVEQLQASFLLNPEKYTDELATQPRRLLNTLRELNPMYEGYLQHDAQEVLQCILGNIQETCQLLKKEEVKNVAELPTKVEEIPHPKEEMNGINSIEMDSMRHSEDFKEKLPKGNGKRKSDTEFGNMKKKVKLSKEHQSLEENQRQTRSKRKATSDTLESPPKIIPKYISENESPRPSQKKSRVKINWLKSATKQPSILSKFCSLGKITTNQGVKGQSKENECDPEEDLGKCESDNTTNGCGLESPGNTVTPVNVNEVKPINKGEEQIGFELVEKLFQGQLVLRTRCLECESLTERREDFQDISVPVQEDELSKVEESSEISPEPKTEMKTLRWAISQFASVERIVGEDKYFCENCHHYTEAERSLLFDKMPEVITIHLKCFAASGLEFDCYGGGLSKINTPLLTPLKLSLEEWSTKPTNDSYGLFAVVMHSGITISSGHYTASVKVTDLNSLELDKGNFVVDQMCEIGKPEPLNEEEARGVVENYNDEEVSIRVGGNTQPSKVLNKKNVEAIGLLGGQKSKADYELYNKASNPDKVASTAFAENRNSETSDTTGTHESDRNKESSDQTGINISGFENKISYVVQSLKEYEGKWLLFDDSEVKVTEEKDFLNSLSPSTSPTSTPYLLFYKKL
# Outline: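 Kinetic fluorescence assay: 1nM USP1/UAF1, 15 min compound preincubation, then 150nM Ub-Rho; 480/540 nm.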
# [9] = target: Luciferin 4-monooxygenase (Photinus pyralis) (UniProt P08659); assay: Biochemical firefly luciferase enzyme assay for NPC (AID 624030);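 also: purified P. pyralis luciferase at 10 nM with luciferin and ATP substrate; nearly all actives have a fitted effect of over 70% in size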
# Sequence of Luciferin 4-monooxygenase (Photinus pyralis) (P08659 whole entry, looked up): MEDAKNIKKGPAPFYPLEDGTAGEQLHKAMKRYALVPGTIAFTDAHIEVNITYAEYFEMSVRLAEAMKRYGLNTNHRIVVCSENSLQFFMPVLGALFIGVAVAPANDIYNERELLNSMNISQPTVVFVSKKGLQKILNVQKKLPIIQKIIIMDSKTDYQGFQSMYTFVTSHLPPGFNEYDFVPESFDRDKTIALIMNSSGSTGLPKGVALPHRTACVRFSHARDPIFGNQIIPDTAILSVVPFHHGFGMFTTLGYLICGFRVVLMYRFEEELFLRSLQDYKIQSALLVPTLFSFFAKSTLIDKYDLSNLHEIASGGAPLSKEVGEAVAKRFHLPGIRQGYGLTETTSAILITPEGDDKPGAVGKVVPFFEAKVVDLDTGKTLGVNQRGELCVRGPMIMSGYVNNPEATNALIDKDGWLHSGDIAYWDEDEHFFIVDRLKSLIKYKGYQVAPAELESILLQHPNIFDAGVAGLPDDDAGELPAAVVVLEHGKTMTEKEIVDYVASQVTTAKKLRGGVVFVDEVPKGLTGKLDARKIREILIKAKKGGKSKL
# Outline: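 Counter-screen for direct inhibition of the luciferase enzyme by approved-drug library compounds, run at 10 nM enzyme in 50 mM Tris acetate (final). Luminescence was read within 5 min of enzyme-buffer addition and normalized to PTC124 versus DMSO (0%).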
# [10] = S16 Schwann cell viability assay (CellTiter-Glo assay) (AID 624031);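 also: cellular ATP luminescence as a viability measure; nearly all actives have a fitted effect of over 70% in size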
# Outline: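 This viability control uses native rat S16 Schwann cells grown in DMEM plus 10% FBS. After a 24 h compound treatment at 37 °C, CellTiter-Glo luminescence reports ATP content, scaled against DMSO-treated and cell-free wells.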
# [11] = qHTS profiling for inhibitors of Plasmodium falciparum proliferation (AID 504749); also: nearly all actives have a fitted effect of over 60% in size; conditions: P. falciparum in erythrocytes, SYBR Green DNA, 72 h, at 12.8 µM (top of the series)
# Outline: (§1)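 Parasite proliferation within erythrocytes, 72 h exposure. Endpoint: SYBR Green I fluorescence after overnight lysis at room temperature. Controls: 0.29 uM artemisinin, DMSO.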
# [12] = test system: C2A; assay: as above; conditions: P. falciparum in erythrocytes, SYBR Green DNA, 72 h; series mostly up to 12.8 µM
# Outline: as §1
# [13] = test system: CP191; assay: as above; conditions: P. falciparum in erythrocytes, SYBR Green DNA, 72 h; series mostly up to 12.8 µM
# Outline: as §1
# [14] = test system: CP247; assay: as above; conditions: P. falciparum in erythrocytes, SYBR Green DNA, 72 h; series mostly up to 12.8 µM
# Outline: as §1
# [15] = test system: CP250; assay: as above; conditions: P. falciparum in erythrocytes, SYBR Green DNA, 72 h; series mostly up to 12.8 µM
# Outline: as §1
# [16] = test system: CP256; assay: as above; conditions: P. falciparum in erythrocytes, SYBR Green DNA, 72 h; series mostly up to 12.8 µM
# Outline: as §1
# [17] = test system: FAB9; assay: as above; conditions: P. falciparum in erythrocytes, SYBR Green DNA, 72 h; series mostly up to 12.8 µM
# Outline: as §1
# [18] = test system: JCK; assay: as above; conditions: P. falciparum in erythrocytes, SYBR Green DNA, 72 h; series mostly up to 12.8 µM
# Outline: as §1
# [19] = test system: PC49; assay: as above; conditions: P. falciparum in erythrocytes, SYBR Green DNA, 72 h; series mostly up to 12.8 µM
# Outline: as §1
# [20] = target: Glucocorticoid receptor (Homo sapiens) (UniProt P04150); assay: GR-GFP Redistribution (AID 450;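 active = compounds whose dose series gives a full or clear partial fitted curve of increased nuclear translocation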; also: potency is read from the fitted curve at half-maximal effect); conditions: U2OS GR-GFP nuclear translocation, laser cytometry, 2 h
# [21] = measured here: cell count channel max response
# [22] = measured here: lipid channel max response
compound,measurement,setting,value
c1ccc(CNc2ncnc3nc[nH]c23)cc1,outcome,[1],inactive
same,"activity change, negative = inhibition",[2],7.66% (inactive)
same,outcome,[3],inactive
same,Potency,[4],> 20.6 µM (inactive)
same,Potency,[5],inactive
same,outcome,[6],inactive
same,"activity change, negative = inhibition",[7],-0.17% (inactive)
same,max response,[7]; [21],-13.8%
same,max response,[7]; [22],-12.9%
same,Potency,[8],inactive
C[C@]12CC[C@@H]3C(=CCc4cc(O)ccc43)[C@@H]1CCC2=O,outcome,[1],inactive
same,"activity change, negative = inhibition",[2],1.57% (inactive)
same,Potency,[4],> 20.6 µM (inactive)
same,Potency,[5],inactive
same,outcome,[6],inactive
same,"activity change, negative = inhibition",[7],-4.32% (inactive)
same,max response,[7]; [21],-14.4%
same,max response,[7]; [22],-15.4%
same,Potency,[8],inactive
CCc1c(C)[nH]c2c1C(=O)[C@H](CN1CCOCC1)CC2,outcome,[1],inactive
same,"activity change, negative = inhibition",[2],-21.1% (inactive)
same,outcome,[3],inactive
same,Potency,[5],inactive
same,outcome,[6],inactive
same,"activity change, negative = inhibition",[7],0.521% (inactive)
same,max response,[7]; [21],-8.85%
same,max response,[7]; [22],-8.65%
same,Potency,[9],inactive
same,outcome,[10],inactive
same,"activity, negative = inhibition",[11]; parasite line A,13% (inactive)
same,"activity, negative = inhibition",[11]; parasite line B,6.66% (inactive)
same,Potency,[12],inactive
same,Potency,[13],inactive
same,Potency,[14],inactive
same,Potency,[15],inactive
same,Potency,[16],inactive
same,Potency,[17],inactive
same,Potency,[18],inactive
same,Potency,[19],inactive
C[C@@]12C=CC(=O)C=C1CC[C@H]1[C@H]3CC[C@](O)(C(=O)CO)[C@]3(C)CC(=O)[C@@H]12,outcome,[1],inactive
same,"activity change, negative = inhibition",[2],-19.6% (inactive)
same,outcome,[3],inactive
same,Potency,[5],inactive
same,outcome,[6],inactive
same,"activity change, negative = inhibition",[7],-0.593% (inactive)
same,max response,[7]; [21],0.532%
same,max response,[7]; [22],0.96%
CCN[C@@H]1CN(CCCOC)S(=O)(=O)c2sc(S(N)(=O)=O)cc21,outcome,[1],inactive
same,outcome,[3],inactive
same,Potency,[20],> 20.6 µM (inactive)
same,Potency,[4],> 20.6 µM (inactive)
same,Potency,[5],inactive
same,outcome,[6],inactive
same,"activity change, negative = inhibition",[7],1.92% (inactive)
same,max response,[7]; [21],-3.42%
same,max response,[7]; [22],-8.18%
same,Potency,[8],inactive
same,Potency,[9],inactive
same,outcome,[10],inactive
same,"activity, negative = inhibition",[11]; parasite line A,-7.28% (inactive)
same,"activity, negative = inhibition",[11]; parasite line B,4.88% (inactive)
same,Potency,[12],inactive
same,Potency,[13],inactive
same,Potency,[14],inactive
same,Potency,[15],inactive
same,Potency,[16],inactive
same,Potency,[17],inactive
same,Potency,[18],inactive
same,Potency,[19],inactive
CC[C@@H]1OC(=O)[C@H](C)[C@H](O[C@@H]2C[C@](C)(OC)[C@H](O)[C@H](C)O2)[C@H](C)[C@H](O[C@@H]2O[C@@H](C)C[C@@H](N(C)C)[C@@H]2O)[C@](C)(O)C[C@H](C)C(=O)[C@H](C)[C@H](O)[C@]1(C)O,outcome,[1],inactive
same,"activity change, negative = inhibition",[2],0.792% (inactive)
same,outcome,[3],inactive
same,Potency,[5],inactive
same,outcome,[6],inactive
same,"activity change, negative = inhibition",[7],-1.3% (inactive)
same,max response,[7]; [21],9.04%
same,max response,[7]; [22],8.95%
NCCC[C@H](N)CC(=O)N[C@H]1CNC(=O)[C@@H]([C@@H]2C[C@H](O)N=C(N)N2)NC(=O)/C(=C/NC(N)=O)NC(=O)[C@@H](CO)NC(=O)[C@@H](CO)NC1=O (β3hOrn-[Dap][dS][dS][ΔAla(Z-3-ureido)][X1]; lactam 1-C),outcome,[1],inactive
same,"activity change, negative = inhibition",[2],-11.1% (inactive)
same,outcome,[3],inactive
same,outcome,[6],inactive
same,"activity change, negative = inhibition",[7],0.925% (inactive)
same,max response,[7]; [21],-7.09%
same,max response,[7]; [22],-7.39%
same,Potency,[8],inactive
CC(=O)OCC(=O)[C@@]1(O)CC[C@@H]2[C@H]3CCC4=CC(=O)CC[C@]4(C)[C@]3(F)[C@@H](O)C[C@@]21C,outcome,[1],inactive
same,"activity change, negative = inhibition",[2],-9.54% (inactive)
same,outcome,[3],inactive
same,outcome,[6],inactive
same,"activity change, negative = inhibition",[7],0.165% (inactive)
same,max response,[7]; [21],9.04%
same,max response,[7]; [22],9.02%
same,Potency,[8],inactive
CO[C@@H]1C=CO[C@]2(C)Oc3c(C)c(O)c4c(O)c(c(C=NN5CCN(C)CC5)c(O)c4c3C2=O)NC(=O)C(C)=CC=C[C@H](C)[C@H](O)[C@H](C)[C@H](O)[C@H](C)[C@H](OC(C)=O)[C@H]1C,outcome,[1],inactive
same,"activity change, negative = inhibition",[2],-8.69% (inactive)
same,outcome,[3],inactive
same,Potency,[5],inactive
same,outcome,[6],inactive
same,"activity change, negative = inhibition",[7],-0.87% (inactive)
same,max response,[7]; [21],-4.36%
same,max response,[7]; [22],-4.23%
C[C@H]1CS(=O)(=O)CCN1/N=C\c1ccc([N+](=O)[O-])o1,outcome,[1],inactive
same,outcome,[3],inactive
same,Potency,[20],> 20.6 µM (inactive)
same,Potency,[4],> 20.6 µM (inactive)
same,Potency,[5],inactive
same,outcome,[6],inactive
same,"activity change, negative = inhibition",[7],-3.89% (inactive)
same,max response,[7]; [21],-15.4%
same,max response,[7]; [22],-17.6%
same,Potency,[8],inactive
same,Potency,[9],inactive
same,"activity, negative = inhibition",[11]; parasite line A,-17.9% (inactive)
same,"activity, negative = inhibition",[11]; parasite line B,-12.5% (inactive)
same,Potency,[12],inactive
same,Potency,[13],inactive
same,Potency,[14],inactive
same,Potency,[15],inactive
same,Potency,[16],inactive
same,Potency,[17],inactive
same,Potency,[18],inactive
same,Potency,[19],inactive
Cc1cccc(CN2CCN([C@@H](c3ccccc3)c3ccc(Cl)cc3)CC2)c1,outcome,[1],inactive
same,outcome,[3],inactive
same,Potency,[20],> 20.6 µM (inactive)
same,Potency,[4],> 20.6 µM (inactive)
same,Potency,[5],inactive
same,outcome,[6],inactive
same,"activity change, negative = inhibition",[7],-11.4% (inactive)
same,max response,[7]; [21],-11.7%
same,max response,[7]; [22],-24.7%
same,Potency,[9],inactive
same,outcome,[10],inactive
same,Potency,[12],inactive
same,Potency,[16],inactive
same,Potency,[17],inactive
same,Potency,[18],inactive
same,Potency,[19],inactive
CCOC(=O)O[C@@H](C)OC(=O)[C@@H]1N2C(=O)[C@@H](NC(=O)[C@@H](N)c3ccccc3)[C@H]2SC1(C)C,outcome,[1],inactive
same,Potency,[5],inactive
same,outcome,[6],inactive
same,"activity change, negative = inhibition",[7],-1.29% (inactive)
same,max response,[7]; [21],3.59%
same,max response,[7]; [22],0.724%
same,Potency,[8],inactive
same,Potency,[9],inactive
same,outcome,[10],inactive
same,"activity, negative = inhibition",[11]; parasite line A,6.23% (inactive)
same,"activity, negative = inhibition",[11]; parasite line B,6.1% (inactive)
same,Potency,[12],inactive
same,Potency,[13],inactive
same,Potency,[14],inactive
same,Potency,[15],inactive
same,Potency,[16],inactive
same,Potency,[17],inactive
same,Potency,[18],inactive
same,Potency,[19],inactive
